Source: PubChem BioAssay (The Scripps Research Institute Molecular Screening Center)
This is a sample that favours compounds with a hit; in the whole collection about 4.1% have one here.
ssDAF-12 act: S. stercoralis DAF-12 nuclear receptor activators, primary screen, cell-based, luminescence, HEK293, GRIP1 co-expression, lit1-tk-luc; HEK293 ssDAF-12/GRIP1 lit1-tk-luc reporter; % of 3 µM dafachronic acid response; activation, % at 6.8 µM; AID 652126, 2013; actives 1% (n = 370,000); Nuclear hormone receptor DAF-12 (Strongyloides stercoralis);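 active = activation above the mean over all tested compounds plus 3 SD, cut at about 0.9% in these data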;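 also: 0% = DMSO-only wells and 100% = 3 µM delta7-dafachronic acid wells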
DAX1 inh-1: DAX1 (NR0B1) inhibitors, primary screen, cell-based, HEK293, Gal4-DAX1, luciferase luminescence; Nuclear receptor subfamily 0 group B member 1 (Homo sapiens), P51843; HEK293 Gal4-DAX1 luciferase reporter; inhibition, % at 6.75 µM; actives 0.99% (n = 340,000); AID 504766, 2011;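 active = inhibition above the mean over all tested compounds plus 3 SD, cut at about 4.2% in these data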;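 also: 0% = DAX1-transfected cells with DMSO and 100% = empty-vector control cells with DMSO; inhibition shows as a rise in luminescence from relieved DAX1 repression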
hcDAF-12 act: H. contortus DAF-12 nuclear receptor activators, primary screen, cell-based, luminescence, HEK293, lit1-tk-luc reporter. HEK293 hcDAF-12 lit1-tk-luc reporter; 0% DMSO, 100% Δ7-dafachronic acid. actives 1.4% (n = 370,000). activation, % at 6.8 µM;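 active = activation above the mean of all tested compounds plus 3 SD, cut at about 5.5% in these data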;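 also: 100% = response to 3 µM Δ7-dafachronic acid high control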
hgDAF-12 ag: H. glycines DAF-12 receptor agonists, primary screen, cell-based, luminescence, HEK293, GAL4 fusion, UAS-luciferase | AID 687014, 2013 | Nuclear hormone receptor DAF-12 (Heterodera glycines), GAL4 fusion | HEK293 GAL4-hgDAF12 UAS-luciferase reporter, agonist luminescence; normalized to butyrate control | actives 1.8% (n = 370,000) | activation, % at 6.8 µM;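 active = activation above a cutoff set at the mean of all screened compounds plus 3 SD, cut at about 10% in these data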;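 also: 0% = DMSO wells and 100% = sodium butyrate wells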
DAX1 inh-2: DAX1 (NR0B1) inhibitors on StAR promoter, primary screen, cell-based, luminescence, SF-1 (NR5A1), full-length DAX-1; HEK293T StAR-luciferase reporter, SF-1/DAX-1 repression relief; inhibition, % at 6.8 µM; actives 1.1% (n = 370,000);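 active = inhibition above the mean over all tested compounds plus 3 SD, cut at about 3.6% in these data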;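 also: 0% = DAX-1 cells with DMSO and 100% = cells lacking DAX-1 with DMSO; higher inhibition means more luminescence from relief of DAX-1 repression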
LXR ag: LXR agonists, Gal4 luciferase reporter, confirmation, counter-screen for hcDAF-12 agonist project, cell-based, luminescence, HEK293, H. contortus campaign | AID 743027, 2013 | HEK293 Gal4-LXR tk-luc reporter, 24 h; normalized: DMSO 0%, positive control 100% | shares compounds with hcDAF-12 act | 3,400 tested, under 10 active | activation, % at 6.8 µM;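 active = mean percent activation of the reporter above a cutoff set as the average over tested compounds plus their standard deviation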
Target sequence (P55055 whole entry, looked up, the tested form may be a part): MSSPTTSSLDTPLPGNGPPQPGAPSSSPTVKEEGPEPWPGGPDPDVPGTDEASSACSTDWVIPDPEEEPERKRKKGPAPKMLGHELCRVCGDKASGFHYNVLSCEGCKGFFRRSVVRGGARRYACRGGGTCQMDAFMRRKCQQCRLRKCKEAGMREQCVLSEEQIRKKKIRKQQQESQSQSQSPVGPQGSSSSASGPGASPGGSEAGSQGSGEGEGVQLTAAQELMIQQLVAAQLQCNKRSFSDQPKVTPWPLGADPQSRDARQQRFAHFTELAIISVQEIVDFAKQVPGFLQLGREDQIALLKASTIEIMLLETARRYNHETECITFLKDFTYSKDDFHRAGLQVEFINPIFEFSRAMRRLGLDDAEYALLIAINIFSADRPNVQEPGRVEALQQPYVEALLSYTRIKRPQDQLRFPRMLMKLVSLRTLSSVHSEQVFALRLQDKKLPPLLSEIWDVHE
hcDAF12 ag: H. contortus DAF-12 receptor agonists, confirmation, cell-based, luminescence, HEK293, lit1-tk-luc, triplicate; shares compounds with hcDAF-12 act; HEK293 hcDAF-12 lit1-tk-luc reporter; % of Δ7-dafachronic acid response; activation, % at 6.8 µM; actives 61% (n = 3,400);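 active = mean activation across triplicate tests above the threshold derived from the earlier primary screen, cut at about 5.5% in these data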;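 also: 0% = DMSO only wells and 100% = 3 µM Δ7-dafachronic acid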
* = called active by the depositor; · = not tested or not shown.

SMILES	ssDAF-12 act	DAX1 inh-1	hcDAF-12 act	hgDAF-12 ag	DAX1 inh-2	LXR ag	hcDAF12 ag
O=C(/C=C\Nc1cccc(F)c1)c1cccs1	1.5*	3	9.8*	8	3.6*	2	18*
CCOC(=O)C1CCCN(C(=O)CC(c2ccccc2)c2ccccc2)C1 (configuration not stated)	-2	-1	-2	1	0	·	·
COc1ccc(-c2nnc(SCC(=O)Nc3cc(C)on3)n2N)cc1OC	0	0	-2	0	0	·	·
CC(C)(C)c1ccc(C(=O)NC(=S)NNC(=O)c2cccs2)cc1	1	0	21*	9	3	0	1
c1ccc2c(c1)oc1c(Nc3ccc4c(c3)OCCO4)ncnc12	1	0	9.1*	12*	4	1	6.4*
CCN(CC)CCn1c2ccccc2c2nc3ccc([N+](=O)[O-])cc3cc21	1.1*	·	9.0*	4	1	1	6.8*
CCOC(=O)C1CCCN(C(=O)Cc2c(C(=O)O)[nH]c3ccccc23)C1 (configuration not stated)	0	1	6.8*	0	0	0	3
O=C(NCCc1ccccc1Cl)[C@@H]1CCCN1C(=O)[C@@H](NS(=O)(=O)c1ccc(F)cc1F)c1ccccc1	-1	·	0	-6	0	·	·
C=CCn1c(COc2ccc(CC)cc2)nnc1SC/C(O)=C(\C#N)c1nc2ccccc2[nH]1	0	0	8.2*	2	0	0	6.1*
O=C(Nc1ccc(Cl)cn1)c1cccc(OCc2ccccc2)c1	-1	0	-2	3	1	·	·
COc1cc(C(=O)N2CCC(N3CCN(C)CC3)CC2)ccc1Nc1ncc2c(n1)N(C)c1ccccc1C(=O)N2C	0	·	6.8*	-5	3.7*	0	6.4*
CCOc1ccc(NC(=O)Nc2cccs2)cc1	1	0	7.3*	11*	3	1	5
CCOc1ccc(C(=O)Nc2ccc(NC(=O)c3ccccc3)c(C)c2)cc1[N+](=O)[O-]	-1	0	0	2	0	·	·
CC(=O)Nc1ccc(S(=O)(=O)Nc2nc3ccccc3nc2N2CCc3ccccc3C2)cc1	2.2*	1	11*	8	3	0	6.7*
C[C@H](O)[C@@H]1CN2CCc3c([nH]c4c(-c5ccc6c(c5)OCO6)cccc34)[C@@H]2C[C@@H]1N(C)C(=O)c1ccco1	-1	·	0	-3	-1	·	·
CCc1sc(C(=O)Nc2ccc(NC(C)=O)cc2)cc1C	-1	0	-2	-4	-1	·	·
CC(=O)Nc1ccc(S(=O)(=O)Nc2nnc(C)s2)cc1	-2	3	-2	1	-1	·	·
O=C(Nc1nc2ccccc2[nH]1)c1cccc(Br)c1	1	0	8.6*	12*	1	1	7.1*
COc1cccc(NC(=O)c2cc3ccccc3cc2OC)c1	0	4	8.4*	10	1	1	9.3*
Cc1ccc(NC2=C(Cl)C(=O)c3ccccc3C2=O)cc1	1.3*	0	7.4*	9	2	0	5.9*
CCOC(=O)c1sc(=S)n(-c2cc(F)ccc2F)c1N	-1	0	-1	-1	-1	·	·
CC(Cc1c[nH]c2ccccc12)C(=O)O (configuration not stated)	-1	0	1	-1	-1	·	·
COC(=O)[C@]12C[C@H](CC(=O)NCC3CCCCC3)C(=O)N(CCc3ccc(OC)c(OC)c3)C1=C[C@H](COCc1ccccc1)O[C@@H]2C	-1	·	2	1	1	·	·
O=C(c1cccs1)N1CCN(Cc2nc(-c3ccccc3)no2)CC1	-1	1	0	6	1	·	·
C[C@@H]1COc2cc(Br)ccc2S(=O)(=O)N1Cc1cn(Cc2ccc(Br)cc2)nn1	-2	·	0	-2	0	·	·
SMILES	ssDAF-12 act	DAX1 inh-1	hcDAF-12 act	hgDAF-12 ag	DAX1 inh-2	LXR ag	hcDAF12 ag
Fc1cccc(Cc2c(C3CCCCC3)nc3c4ccccc4ccn23)c1	1	·	8.6*	10	3	0	5
CCn1c(/C=C/c2c(C)[nH]c3ccccc23)nc2ccccc2c1=O	0.9*	0	10*	5	0	0	4
O=C(/C=C/Nc1ccc(F)c(Cl)c1)c1ccco1	1.7*	4	8.8*	9	1	1	12*
COC(=O)[C@H](C)NC(=O)C(Cc1ccc2c(c1)OCO2)NC(C)=O (some centres not stated)	0	·	-2	0	0	·	·
Cc1cc(C)c(O)c(-c2cc(C(=O)Nc3cccnc3)[nH]n2)c1	-2	-1	-3	1	0	·	·
O=C1c2ccccc2NC(c2cc(Cl)cc(Cl)c2O)N1CCc1ccccn1 (configuration not stated)	0	·	0	7	2	·	·
COc1ccc(-c2ccc(N3C(c4ccsc4)=Cc4ccc(F)cc4C3c3c[nH]c4ccccc34)cc2)cc1 (configuration not stated)	1.5*	·	8.5*	9	-1	0	6.9*
CCCc1[nH]n(-c2ccc(F)cc2)c(=O)c1C=NCC1CCCO1 (configuration not stated)	-2	0	0	1	-1	·	·
Cc1nc2nc(-c3cccs3)cn2nc1C	0	0	3	8	3	·	·
Cc1ccc(N=Nc2c(C)[nH]n(C(N)=S)c2=O)cc1C	0	0	9.2*	6	2	1	12*
CCn1c(/C=C/c2c[nH]c3ccccc23)nc2ccccc2c1=O	1.4*	5.2*	8.6*	12*	3	1	7.8*
COc1ccccc1Cc1c(-c2ccc(C)cc2)nc2cc(C)c(Br)c(C)n12	1.9*	·	9.9*	12*	3	0	11*
CC(=O)Nc1ccc(N/C=C/C(=O)c2ccc(C)o2)cc1	-1	0	-1	0	0	·	·
Cn1c(NCCN2CCCC2)nc2cc(-c3ccccc3)sc2c1=O	0	·	0	0	1	·	·
CC1=NC(=O)C(N=Nc2ccccc2C(=O)O)N1c1ccccc1 (configuration not stated)	0	·	4	5	0	·	·
Cc1nc2ccccc2nc(C)c1=NO	1.0*	4	8.6*	12*	4.1*	0	4
